Assay outcomes (PubChem)
D1 ag = human D1 receptor agonism; P21728; HEK293 T-REx D1 cells, calcium flux, agonist mode; activation, % at 2 µM; hit rate 1% among 360,000; AID 504660; note: 0% is about no effect
Target sequence (P21728 whole entry, looked up): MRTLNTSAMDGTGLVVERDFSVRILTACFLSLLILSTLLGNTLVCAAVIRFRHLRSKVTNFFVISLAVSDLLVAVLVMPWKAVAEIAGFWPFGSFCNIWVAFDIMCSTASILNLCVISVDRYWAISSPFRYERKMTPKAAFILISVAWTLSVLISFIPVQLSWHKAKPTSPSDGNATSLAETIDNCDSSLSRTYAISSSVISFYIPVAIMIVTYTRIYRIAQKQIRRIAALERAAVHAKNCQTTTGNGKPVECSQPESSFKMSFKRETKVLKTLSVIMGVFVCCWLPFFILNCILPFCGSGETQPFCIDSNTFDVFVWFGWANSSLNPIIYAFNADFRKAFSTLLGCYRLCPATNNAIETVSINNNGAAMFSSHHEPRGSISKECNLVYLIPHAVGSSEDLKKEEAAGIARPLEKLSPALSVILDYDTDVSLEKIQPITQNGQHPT
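Inducible HEK293 T-REx D1 cells, force-coupled to calcium signalling, were plated at 4000 cells/well with tetracycline and held overnight at 30 C. After no-wash calcium dye loading, compound-evoked calcium rise over 180 s flagged agonists.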
TRHR enhancer = allosterically enhances the human TRH receptor. enhancement, % at 2 µM. P34981. hit rate 0.66% among 360,000. TRHR cells, fluo-8 calcium fluorescence, EC20 TRH enhancement; in the data active = enhancement above about 30%; note: 0% is about no effect
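Enhancer read-out: after compound pinning and an initial kinetic agonist-mode read, an EC20 of TRH (10 nM final) was injected and fluo-8 calcium signal (Ex 480/Em 530) followed at 1 s/cycle for 100 cycles in TRHR-expressing cells.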
TRHR agonist = agonists of human TRH receptor. TRHR cells, calcium flux fluo-8, FDSS agonist mode. P34981. AID 493084. activation, % at 2 µM. hit rate 0.18% among 360,000; note: 0% is about no effect
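Agonist-mode FDSS calcium read (Ex 480/Em 530, 1 s cycles) in 1536-well TRHR cells with fluo-8 dye, after 10-cycle baseline and 23 nL compound addition; TRH at EC20 (10 nM final) added afterwards for the enhancer phase.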
D1 antagonist = antagonists of human D1 dopamine receptor; P21728; AID 504652; activity change, negative = inhibition, % at 10 µM; HEK293 TREx D1 cells, calcium flux, dopamine EC80; stronger effect = lower value; hit rate 3.2% among 360,000; in the data active = activity change below about -30%; note: % is set by controls: 0 for no effect and ±100 for the full control effect
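Calcium flux readout: force-coupled, inducible Hek293 Trex D1 line, cells induced overnight at 30 C with tetracycline, dye-loaded 30–90 min at RT. Antagonism scored against EC80 dopamine challenge given 180 s after compound.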
D1 potentiator = potentiators of human D1 dopamine receptor; P21728; HEK293 TREx D1 cells, calcium flux, dopamine EC20 potentiation; potentiation, % at 10 µM; hit rate 0.036% among 360,000; in the data active = potentiation above about 30%; note: 0% is about no effect
* marks the source's active call; other numbers are inactive results; . = no result shown; ! = not active in a repeat. Shown are actives, neighbours in structure and some others; about 4.7% of the full set was active somewhere. Cut-off read from the data, not from the text of the source, unless noted: active = activation above about 30%; inactive = the rest.

SMILES | D1 ag | TRHR enhancer | TRHR agonist | D1 antagonist | D1 potentiator
O=C(NC(=S)Nc1ccc(N2CCCCC2)cc1)c1cccs1 | 0 | 1 | 1 | -6 | 6
O=C(CCS(=O)(=O)c1cc2c(cc1Cl)NC(=O)CO2)NCc1ccc(F)cc1 | 1 | -4 | 0 | -35* | -6
C/C(=N/NC(=O)c1ccc(Cl)s1)c1cccnc1 | 7 | 22 | 2 | -48* | -11
Cn1ccsc1=NC(=O)c1ccccc1OC(F)F | 0 | -7 | 3 | -36* | -8
CC(=O)Nc1ccc(S(=O)(=O)Nc2ccc3c(c2)CCC3)cc1 | 52* | 27 | -1 | -56* | -8
CCc1ccc(C(=O)C(C)OC(=O)Cc2n[nH]c(=O)c3ccccc23)cc1 (configuration not stated) | 3 | 11 | 2 | -17 | 31*
Cc1nn(C2CCS(=O)(=O)C2)c(Cl)c1/C=C/C(=O)OCC(N)=O (configuration not stated) | 2 | 33* | 1 | -15 | -7
CCc1cccc(NC(=O)C(c2ccccc2)N2Cc3ccccc3C2=O)c1 (configuration not stated) | 3 | 4 | 1 | 1 | 5
CCCCCSc1nc2sc3c(c2c(=O)n1-c1ccccc1)CCN(C(C)=O)C3 | 16 | 16 | -2 | 25 | 2
C#CCOCCOCCOCCNc1nc(N2CCN(C(=O)CCCCCCCCCCNC(=O)[C@@H](CCSC)n3cc(CCO)nn3)CC2)nc(N2CCN(C(=O)CCCCCCCCCCNC(=O)[C@H](CO)n3cc(CCCCCN)nn3)CC2)n1 | 3 | -3 | 0 | -39* | -6
CCCCOC(=O)c1ccc(NC(=O)CSc2nc3c(c(=O)[nH]2)CCC3)cc1 | 2 | 3 | 0 | -9 | -2
Cc1cc2c(s1)c1cnn(Cc3ccc(SC(F)(F)F)cc3)c(=O)c1n2C | 4 | -4 | 0 | 7 | 7
CN1C(=O)C2(c3ccccc31)c1c(oc3ccccc3c1=O)C(=O)N2CCO (configuration not stated) | 5 | 0 | 0 | -17 | -9
O=C(Nc1ccc(Cl)cc1)c1cncs1 | 1 | 1 | -1 | -47* | -7
Clc1ccc(OCc2nc(-c3ccc(Br)o3)no2)cc1 | 2 | 6 | 0 | -40* | -2
Nc1cccc(-c2nc3ccc(C(=O)c4ccccc4)cc3[nH]2)c1 | 1 | -3 | 1 | -31* | -4
COc1ccc(CN2COc3ccc4c(-c5ccc(OC)cc5)cc(=O)oc4c3C2)cc1 | 4 | -1 | 0 | 18 | 0
COc1ccc(C(=O)CN2Cc3ccccc3C2=N)cc1 | 2 | -1 | 1 | -4 | -10
CCN(CC1COc2ccccc2O1)S(=O)(=O)c1ccc(C)cc1 (configuration not stated) | 10 | -1 | 1 | -33* | -4
CCOc1ccc(CNCc2c(C(=O)O)c(C)n(Cc3ccc(F)cc3Cl)c2C)cc1 | 23 | 1 | -2 | 13 | 0
CSc1ccc(S(=O)(=O)NCC(=O)OCC(=O)N2CCCCC2C)cc1[N+](=O)[O-] (configuration not stated) | 1 | -2 | 0 | -7 | 2
O=C(NCc1cccnc1)c1ccc(COc2ccc(Cl)cc2)cc1 | 14 | -7 | -1 | -32* | -6
COC(=O)c1cc(-c2ccc(S(=O)(=O)N3CCCC(C)C3)cc2)c(C(F)(F)F)s1 (configuration not stated) | 2 | -14 | 1 | -41* | -12
O=C(CN1CCN(Cc2ccccc2F)C1=O)NCCc1ccc(Cl)cc1 | 2 | -2 | 0 | -9 | .
COc1ccc(NC(=O)CN2C(=O)c3cccnc3Sc3ccccc32)cc1OC | 1 | -8 | -1 | 11 | -4
SMILES | D1 ag | TRHR enhancer | TRHR agonist | D1 antagonist | D1 potentiator
O=C(NCc1ccc2c(c1)OCO2)c1nnc(Cc2ccc(F)cc2)o1 | 3 | -11 | 0 | -56* | -2
Cc1nc2cccnc2n1-c1cccc(C(=O)N2CCN(c3cccc(Cl)c3)CC2)c1 | 5 | -4 | -1 | -32* | -4
COc1ccc(-n2nc(C(=O)NCC(=O)NCC3COc4ccccc4O3)c3ccccc3c2=O)c(OC)c1 (configuration not stated) | 2 | 33* | 0 | 15 | -8
CN(C)CCCC1(c2ccc(F)cc2)OCc2cc(C#N)ccc21 (configuration not stated) | 9 | -4 | 0 | -52*! | -2
Cc1cccc(S(=O)(=O)N2CCN(S(=O)(=O)c3ccc4c(c3)OCCO4)CC2)c1 | 5 | 2 | 1 | -4 | 2
CN(CC(=O)Nc1ccc(OC(F)(F)F)cc1)C(=O)/C=C/c1cc2c(cc1[N+](=O)[O-])OCO2 | 1 | -5 | 0 | -49* | -2
Cc1ccc2c(=O)cc(C(=O)N(Cc3ccc(N(C)C)cc3)C3CCS(=O)(=O)C3)oc2c1 (configuration not stated) | 1 | -1 | -1 | 11 | -2
CCOC(=O)c1c(CN2CCOCC2)oc2ccc(OC)cc12 | 2 | 4 | 0 | -45* | -5
CNC(=O)C1CCC(Cn2c(=O)c3sccc3n(CC(=O)Nc3cc(C)cc(C)c3)c2=O)CC1 (configuration not stated) | 0 | -2 | 0 | -5 | -5
